From PubChem
Sampled rows, rich in hits. Any-hit rate of the full collection: about 3.2%.
Tau FP inhib = tau fibrillization inhibition (FP); P10636; Potency, µM (series often up to 57.7 µM), usual class: inhibitors; AID 1468; K18 P301L tau heparin fibrillization, Alexa594 FP, 6 h; 280,000 compounds, 0.39% hits; further: nearly all actives have a fitted effect of over 55% in size
Target sequence (P10636 561-689 P618L limits assumed): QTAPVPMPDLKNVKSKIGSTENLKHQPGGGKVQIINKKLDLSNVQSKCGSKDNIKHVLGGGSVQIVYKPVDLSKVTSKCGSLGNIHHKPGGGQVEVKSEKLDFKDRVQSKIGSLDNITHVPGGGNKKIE
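Compound effects on tau fibrillization are measured by Alexa 594 fluorescence polarization (ex 555, em 632 nm). K18 P301L tau is used at 15 uM with 0.24 uM labeled tracer, and 20 uM heparin induces aggregation over 6 hr at 37 C.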
TRb-SRC2 inh = inhibitors of human thyroid hormone receptor beta-SRC2 interaction | 280,000 compounds, 0.065% hits | P10828 | Potency, µM (top dose mostly 106 µM), most hits filed as inhibitors | TRbeta-SRC2 peptide binding, fluorescence polarization; receptor liganded with 1 µM T3; further: nearly all actives have a fitted effect of over 50% in size
Target sequence (P10828 whole entry, looked up): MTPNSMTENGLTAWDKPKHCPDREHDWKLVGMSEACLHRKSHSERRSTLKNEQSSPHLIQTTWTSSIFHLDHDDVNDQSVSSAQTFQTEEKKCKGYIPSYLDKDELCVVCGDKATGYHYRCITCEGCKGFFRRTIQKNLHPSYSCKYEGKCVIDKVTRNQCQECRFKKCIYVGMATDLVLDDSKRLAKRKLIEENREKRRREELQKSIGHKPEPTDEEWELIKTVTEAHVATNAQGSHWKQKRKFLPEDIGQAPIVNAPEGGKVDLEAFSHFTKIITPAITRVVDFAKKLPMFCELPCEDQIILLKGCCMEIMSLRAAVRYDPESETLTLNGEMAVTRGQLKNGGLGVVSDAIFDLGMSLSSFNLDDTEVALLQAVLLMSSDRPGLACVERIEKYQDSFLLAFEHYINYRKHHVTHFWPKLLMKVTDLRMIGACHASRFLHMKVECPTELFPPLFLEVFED
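Fluorescence polarization of 20 nM Texas Red SRC2 peptide with 0.6 uM human TRb ligand-binding domain, in Tris buffer with 1uM T3 and 5% DMSO. Incubated 5 hr ambient; normalized to unbound and bound controls.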
Tau fluor counter = counter-screen for tau fibril formation inhibitors; tau K18 P301L Alexa594 fluorescence, heparin fibrillization; Potency, µM (doses to about 57.7 µM); 280,000 compounds, 0.93% hits; further: nearly all actives have a fitted effect of over 55% in size
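Human K18 P301L tau (15 uM unlabeled plus 0.24 uM Alexa 594-labeled, final) in 100 mM sodium acetate pH 7 was mixed with compound and 20 uM heparin and incubated 6 hr at 37 C.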
TexasRed fluor = alters Texas Red total fluorescence, flagging assay interference | TRb/SRC2 Texas Red total fluorescence interference | Potency, µM (series often up to 106 µM) | 280,000 compounds, 0.29% hits; active means well fitted curve in either direction with a large enough effect; inconclusive means small, poorly fitted or top-dose-only effect
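Human TRb ligand-binding domain at 0.6 uM with 20 nM Texas Red SRC2 peptide in Tris buffer containing 1 uM T3 and 5% DMSO, incubated with compound 5 h at ambient temperature. Total fluorescence (555/632 nm) calculated as parallel + 2 × perpendicular.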
Tau ThT inhib = inhibitors of human tau fibril formation, thioflavin T binding; Potency, µM (titrated, usually from 57.4 µM), actives largely listed as inhibitors; P10636; recombinant tau K18 P301L, heparin-induced fibrillization, ThT fluorescence; AID 1460; 270,000 compounds, 2.1% hits; further: nearly all actives have a fitted effect of over 55% in size
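Fibril formation assay: tau K18 P301L at 15 uM with trace Alexa 594 label, heparin inducer 20 uM, pH 7 sodium acetate buffer, 37 C for 6 hr; endpoint ThT signal.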
RGS12 GoLoco inh = blocks human Gai1 binding to RGS12 GoLoco peptide, red readout; Gai1:RGS12 GoLoco peptide FP, rhodamine, 10 min; Potency, µM (doses to about 61.6 µM), most hits filed as inhibitors; 230,000 compounds, 0.44% hits; P63096; active means well fitted inhibition curve with a large enough effect, not every such curve was filed as active; inactive means no such curve, though single readings can be large or run the other way; further: nearly all actives have a fitted effect of over 30% in size
Tau fibril TEM = Inhibits tau K18 fibrillization by TEM grading | shares compounds with Tau ThT inhib | recombinant tau K18 P301L fibrillization, TEM grading; hits give high values | fibril grade (0 = clumped fibrils, 4 = only tiny pieces) (no concentration beside the values) | 45 compounds, 70% hits | AID 1719;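 active means compounds whose electron micrographs showed tau fibrils broken into shorter filaments or fragments, graded high on fibril breakup; inconclusive means micrographs gave an unclear fibril picture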
tau sediment = inhibitors of human tau fibrillization, sedimentation test | shares compounds with Tau ThT inhib | recombinant tau K18 P301L (four-repeat tau fragment), sedimentation SDS-PAGE densitometry | inhibition, % at 100 µM | 110 compounds, 50% hits; in the data active means inhibition above about 40%; inconclusive means no clear call, values can overlap the other calls; inactive means below about 18%
Each line names hits and unclear results; the compound was inactive in the other large screens (follow-up assays come after a bar, where shown); [ ] = dose if it differs, or a comment. Unless noted, the call rests on the fitted dose curve; in most records, active means well fitted curve in the direction sought with a large enough effect; inconclusive means small, poorly fitted or top-dose-only effect, or another doubt; inactive means no such curve, though single readings can be large; an effect the other way counts as inactive or inconclusive.

C[C@@H]1CC[C@H]2[C@H](C)C3[C@H](C[C@H]4[C@@H]5CC=C6C[C@@H](O)CC[C@@]6(C)[C@@H]5C[C@@H](O)[C@]34C)N2C1 (stereo partly specified)	none (no result: Tau FP inhib, TRb-SRC2 inh, Tau fluor counter, TexasRed fluor, Tau ThT inhib)
O=C(O)CC/C(=C\c1ccc(Cl)c([N+](=O)[O-])c1)c1nc2ccccc2s1	none
COc1cc(/C=N/N=C2/NC(=O)C(CC(=O)O)S2)ccc1OCc1ccc(Cl)cc1 (stereo unspecified)	none | tau sediment inactive
Nc1scc2c(CO)nn(-c3ccccc3)c(=O)c12	none (no result: Tau FP inhib, TRb-SRC2 inh, Tau fluor counter, TexasRed fluor, Tau ThT inhib, RGS12 GoLoco inh) | tau sediment 81.0
CC1(C)[C@@H]2CC[C@@](C)(C2)[C@H]1OC(=O)c1ccccc1C(=O)O	none (no result: Tau FP inhib, TRb-SRC2 inh, Tau fluor counter, TexasRed fluor, Tau ThT inhib)
CCC1(c2ccc(O)cc2)NC(=O)NC1=O (stereo unspecified)	none (no result: Tau FP inhib, Tau fluor counter, Tau ThT inhib, RGS12 GoLoco inh)
O=C(NCc1cccnc1)C1CCN(S(=O)(=O)c2cccs2)CC1	Tau FP inhib inconclusive, Tau fluor counter 4.47µM[quencher], Tau ThT inhib 3.98µM (no result: RGS12 GoLoco inh) | tau sediment inactive
COc1ccc2c(c1)c(CC(=O)N1CCOCC1)c(C)n2C(=O)c1ccc(Cl)cc1	none | tau sediment inactive
CN1CCc2c(sc3c2C(=O)NC(c2ccccc2)N3)C1 (stereo unspecified)	Tau FP inhib inconclusive, Tau ThT inhib inconclusive
CCOC(=O)c1c(-c2ccccc2)csc1NC(=O)/C(C#N)=C/c1ccc(OC)c(OC)c1	none
O=S(=O)(c1ccc(N=C2NN=C(c3cc(F)ccc3F)CS2)cc1)N1CCOCC1	Tau FP inhib inconclusive, Tau fluor counter inconclusive, Tau ThT inhib 6.3µM | Tau fibril TEM 3 | tau sediment 44
O=C(O)CSc1cc(NS(=O)(=O)c2cccc([N+](=O)[O-])c2)c2ccccc2c1O	Tau FP inhib 3.98µM, Tau fluor counter inconclusive, Tau ThT inhib 1.78µM | Tau fibril TEM 4 | tau sediment 79.0
CCOC(=O)c1nn(-c2ccccc2)c(=O)c2c(N)scc12	Tau FP inhib inconclusive, Tau fluor counter inconclusive, Tau ThT inhib 8.91µM | Tau fibril TEM 2 | tau sediment 73.0
CSCC[C@H](N)C(=O)N[C@@H](C)C(=O)NCC(=O)N[C@@H](CCCN=C(N)N)C(=O)N[C@@H](CO)C(=O)NCC(=O)N[C@@H](CC(=O)O)C(=O)N[C@@H](CO)C(=O)N[C@@H](CC(=O)O)C(=O)N[C@@H](CCC(=O)O)C(=O)N[C@@H](CC(=O)O)C(=O)N[C@@H](CC(C)C)C(=O)N[C@@H](CC(C)C)C(=O)N[C@@H](CCCCN)C(=O)N[C@@H](C)C(=O)N[C@H](C(=O)O)C(C)C	none (no result: Tau FP inhib, Tau fluor counter, Tau ThT inhib, RGS12 GoLoco inh)
Cn1c(/C=N/O)nc2ccccc21	none
CC(=O)c1ccc(S(=O)(=O)N2CCCC2)cc1	Tau ThT inhib inconclusive
O=C1OC(=O)c2ccccc21	none (no result: Tau FP inhib, Tau fluor counter, Tau ThT inhib)
COc1ccc(NC(=O)C2CCN(S(=O)(=O)c3c(C)noc3/C=C/c3cccs3)CC2)cc1Cl	Tau FP inhib 16µM (no result: RGS12 GoLoco inh) | tau sediment inactive
O=C(Cl)c1cc(Cl)cc(Cl)c1	none (no result: Tau FP inhib, Tau fluor counter, Tau ThT inhib, RGS12 GoLoco inh)
Cc1nc2ccccc2oc1=O	Tau fluor counter inconclusive, Tau ThT inhib inconclusive | tau sediment inactive
CN(C)S(=O)(=O)c1cccc(N=C2NN=C(c3ccccc3)CS2)c1	Tau FP inhib inconclusive, Tau fluor counter inconclusive, Tau ThT inhib 8.9µM | Tau fibril TEM 3 | tau sediment inconclusive
Cc1cc2c(N)cccc2nn1	Tau FP inhib inconclusive, Tau fluor counter inconclusive, Tau ThT inhib 3.2µM, RGS12 GoLoco inh 8.9µM | Tau fibril TEM 3 | tau sediment 64
COc1cccc(CC(=O)N2CCc3nc(-c4ccc(OC)cc4C)c4c(c3C2)CO[C@@H](c2ccccc2)C4)c1	none
CCOC(=O)c1nn(-c2ccccc2)c(=O)c2c(NC(C)=O)scc12	none | tau sediment inactive
COc1ccc(/C=N/Nc2ccc([N+](=O)[O-])cc2S(=O)(=O)N2CCN(C)CC2)cc1	Tau ThT inhib inconclusive
COC(=O)c1c(NC(=O)CCCOc2cccc(C)c2)sc2c1C(C(=O)OC)CC2 (stereo unspecified)	Tau FP inhib inconclusive, TexasRed fluor inconclusive, Tau ThT inhib 3.16µM (no result: RGS12 GoLoco inh) | Tau fibril TEM 2 | tau sediment 56.0
NC(C(=O)O)c1cc(O)cc(O)c1 (stereo unspecified)	none
CCc1ccc(S(=O)(=O)Nc2cc(SCC(=O)O)c(O)c3ccccc23)cc1	Tau FP inhib 8.91µM, Tau fluor counter inconclusive, Tau ThT inhib 3.16µM | Tau fibril TEM 4 | tau sediment 77.0
Nc1scc2c(C(=O)N3CCOCC3)nn(-c3ccccc3)c(=O)c12	none (no result: Tau FP inhib, TRb-SRC2 inh, Tau fluor counter, TexasRed fluor, Tau ThT inhib, RGS12 GoLoco inh) | tau sediment 89.0
NC(=O)/N=N/C(N)=O	none (no result: Tau FP inhib, Tau fluor counter, Tau ThT inhib)
Cc1nn(-c2ccccc2)c(Cl)c1/C=C1\SC(=S)N(C)C1=O	Tau FP inhib inconclusive, Tau ThT inhib inconclusive
COC(=O)CSc1nc2ccc(NC(=O)CSc3nnnn3Cc3ccccc3)cc2s1	Tau FP inhib inconclusive, Tau fluor counter inconclusive, Tau ThT inhib inconclusive | tau sediment inactive
